Targets with a hit are over-represented here; the source holds about 7,900 in all. About 0.6% of all pairs of compound and target were hits. A number with no mark means an inactive call.
Compound: C=CC(=O)N1CCC[C@@H](n2nc(-c3ccc(Oc4ccccc4)cc3)c3c(N)ncnc32)C1 [ibrutinib]
Test: log2 fold change, soluble protein after heating vs DMSO (PISA); higher = thermal stabilisation; K562 cells, 10 uM, 30 min; active = over 0.2 and 3.5 SD of the protein, either way, in both replicates (recomputed)
How it was run: (§1)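 Quantification of soluble protein used TMTpro 16plex LC-MS/MS, with channel sums equalised. Samples were the supernatant after 21,000xg for 90 min of pooled aliquots from K562 cells (2×10^6 cells/mL) treated with 10 μM compound for 30 min, heated for 3 min over 48°C-58°C, and extracted in PBS with 0.5% NP-40 at 4°C. Values, from duplicates, describe thermal stability against control samples on a log2 fold-change scale.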

Sequence of UniProt Q9Y5K3 (Q9Y5K3 whole entry, looked up): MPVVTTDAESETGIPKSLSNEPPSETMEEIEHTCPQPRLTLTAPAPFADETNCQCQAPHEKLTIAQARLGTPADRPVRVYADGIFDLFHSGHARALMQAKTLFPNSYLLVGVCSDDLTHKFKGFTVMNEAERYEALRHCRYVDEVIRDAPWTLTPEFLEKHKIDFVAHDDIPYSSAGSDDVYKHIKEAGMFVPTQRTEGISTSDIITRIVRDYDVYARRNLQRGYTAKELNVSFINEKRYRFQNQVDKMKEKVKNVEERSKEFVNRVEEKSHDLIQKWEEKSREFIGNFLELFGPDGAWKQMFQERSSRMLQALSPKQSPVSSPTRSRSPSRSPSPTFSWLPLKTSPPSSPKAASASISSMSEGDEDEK
Sequence of UniProt O96011 (O96011 whole entry, looked up, change not shown): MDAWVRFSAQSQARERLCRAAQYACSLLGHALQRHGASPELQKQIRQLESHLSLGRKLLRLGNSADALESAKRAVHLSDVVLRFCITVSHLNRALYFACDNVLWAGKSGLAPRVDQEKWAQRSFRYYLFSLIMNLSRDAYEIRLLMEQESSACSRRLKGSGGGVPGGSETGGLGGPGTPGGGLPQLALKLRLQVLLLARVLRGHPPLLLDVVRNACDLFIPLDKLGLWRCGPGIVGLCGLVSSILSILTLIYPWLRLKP
Sequence of UniProt Q9Y5Y5 (Q9Y5Y5 whole entry, looked up): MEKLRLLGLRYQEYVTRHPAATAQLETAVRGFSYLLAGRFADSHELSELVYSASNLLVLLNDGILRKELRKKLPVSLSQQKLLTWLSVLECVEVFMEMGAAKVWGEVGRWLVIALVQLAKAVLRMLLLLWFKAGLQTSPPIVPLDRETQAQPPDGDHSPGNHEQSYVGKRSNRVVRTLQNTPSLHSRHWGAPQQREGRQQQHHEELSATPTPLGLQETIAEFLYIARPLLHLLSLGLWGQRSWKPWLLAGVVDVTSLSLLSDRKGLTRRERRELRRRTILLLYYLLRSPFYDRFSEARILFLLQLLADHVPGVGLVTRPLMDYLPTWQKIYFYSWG
Sequence of UniProt Q9UNM6 (Q9UNM6 whole entry, looked up): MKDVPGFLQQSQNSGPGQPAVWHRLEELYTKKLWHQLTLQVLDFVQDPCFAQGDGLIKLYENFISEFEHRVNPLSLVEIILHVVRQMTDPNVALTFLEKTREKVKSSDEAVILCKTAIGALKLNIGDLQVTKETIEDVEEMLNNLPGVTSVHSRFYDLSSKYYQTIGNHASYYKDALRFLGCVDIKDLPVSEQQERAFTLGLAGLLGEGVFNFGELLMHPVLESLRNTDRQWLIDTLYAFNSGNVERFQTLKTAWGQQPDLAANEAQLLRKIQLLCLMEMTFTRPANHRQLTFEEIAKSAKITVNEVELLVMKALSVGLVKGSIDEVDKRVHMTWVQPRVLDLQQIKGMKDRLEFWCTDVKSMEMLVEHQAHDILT
Sequence of UniProt Q9Y244 (Q9Y244 whole entry, looked up): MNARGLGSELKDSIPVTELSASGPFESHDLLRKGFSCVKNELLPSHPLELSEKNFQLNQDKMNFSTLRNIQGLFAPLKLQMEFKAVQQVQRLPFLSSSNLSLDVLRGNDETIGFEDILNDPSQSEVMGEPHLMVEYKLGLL
Sequence of UniProt Q8WUK0 (Q8WUK0 whole entry, looked up): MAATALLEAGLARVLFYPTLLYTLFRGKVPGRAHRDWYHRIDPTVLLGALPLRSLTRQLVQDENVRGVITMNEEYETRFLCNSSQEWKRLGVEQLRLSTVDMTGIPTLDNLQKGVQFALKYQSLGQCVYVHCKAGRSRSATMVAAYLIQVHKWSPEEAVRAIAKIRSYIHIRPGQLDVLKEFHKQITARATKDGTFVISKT
Sequence of UniProt Q86T03 (Q86T03 whole entry, looked up): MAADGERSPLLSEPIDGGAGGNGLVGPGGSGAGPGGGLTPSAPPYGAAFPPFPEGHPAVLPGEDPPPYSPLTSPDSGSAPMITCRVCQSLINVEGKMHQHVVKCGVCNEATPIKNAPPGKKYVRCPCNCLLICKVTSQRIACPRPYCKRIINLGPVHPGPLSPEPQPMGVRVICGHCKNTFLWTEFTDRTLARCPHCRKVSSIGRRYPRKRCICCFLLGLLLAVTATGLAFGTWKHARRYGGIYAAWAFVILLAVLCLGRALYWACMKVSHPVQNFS
Sequence of UniProt Q15172 (Q15172 whole entry, looked up): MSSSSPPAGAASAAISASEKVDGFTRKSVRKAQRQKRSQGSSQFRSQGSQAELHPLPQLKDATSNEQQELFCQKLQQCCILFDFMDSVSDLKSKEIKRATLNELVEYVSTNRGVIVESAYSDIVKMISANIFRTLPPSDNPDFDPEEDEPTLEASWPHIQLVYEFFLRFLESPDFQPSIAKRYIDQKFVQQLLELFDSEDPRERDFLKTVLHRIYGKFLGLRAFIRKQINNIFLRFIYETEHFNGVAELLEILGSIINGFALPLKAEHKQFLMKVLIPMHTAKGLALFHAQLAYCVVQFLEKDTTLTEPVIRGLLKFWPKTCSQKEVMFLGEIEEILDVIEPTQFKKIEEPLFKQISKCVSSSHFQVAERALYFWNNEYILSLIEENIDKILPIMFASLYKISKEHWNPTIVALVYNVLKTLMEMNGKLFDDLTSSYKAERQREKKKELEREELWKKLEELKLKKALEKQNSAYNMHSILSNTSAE
Sequence of UniProt Q9NR12 (Q9NR12 whole entry, looked up): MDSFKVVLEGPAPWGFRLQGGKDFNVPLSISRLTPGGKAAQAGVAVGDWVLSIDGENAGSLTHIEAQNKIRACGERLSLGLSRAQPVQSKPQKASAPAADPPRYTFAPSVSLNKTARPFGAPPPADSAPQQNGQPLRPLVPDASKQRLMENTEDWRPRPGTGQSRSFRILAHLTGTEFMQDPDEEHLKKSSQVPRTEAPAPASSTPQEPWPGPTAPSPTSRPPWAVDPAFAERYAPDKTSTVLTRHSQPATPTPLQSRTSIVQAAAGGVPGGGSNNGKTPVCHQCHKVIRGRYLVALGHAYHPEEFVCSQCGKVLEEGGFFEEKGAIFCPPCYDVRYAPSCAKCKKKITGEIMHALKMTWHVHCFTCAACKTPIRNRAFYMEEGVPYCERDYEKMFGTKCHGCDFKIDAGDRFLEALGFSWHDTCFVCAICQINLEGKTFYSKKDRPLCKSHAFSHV
Sequence of UniProt O15162 (O15162 whole entry, looked up): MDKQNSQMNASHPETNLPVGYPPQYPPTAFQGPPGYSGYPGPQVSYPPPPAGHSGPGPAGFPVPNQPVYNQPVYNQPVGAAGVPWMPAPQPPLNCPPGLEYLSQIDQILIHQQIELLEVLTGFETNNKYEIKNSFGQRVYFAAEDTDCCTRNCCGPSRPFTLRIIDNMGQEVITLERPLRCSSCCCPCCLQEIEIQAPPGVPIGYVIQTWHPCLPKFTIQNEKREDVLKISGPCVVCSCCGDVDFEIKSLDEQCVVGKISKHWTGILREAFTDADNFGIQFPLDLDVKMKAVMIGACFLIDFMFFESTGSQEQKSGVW
Sequence of UniProt Q15004 (Q15004 whole entry, looked up): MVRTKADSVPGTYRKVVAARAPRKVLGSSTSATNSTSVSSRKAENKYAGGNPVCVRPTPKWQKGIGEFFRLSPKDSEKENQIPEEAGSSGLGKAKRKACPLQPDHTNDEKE
Sequence of UniProt Q8NCC3 (Q8NCC3 whole entry, looked up): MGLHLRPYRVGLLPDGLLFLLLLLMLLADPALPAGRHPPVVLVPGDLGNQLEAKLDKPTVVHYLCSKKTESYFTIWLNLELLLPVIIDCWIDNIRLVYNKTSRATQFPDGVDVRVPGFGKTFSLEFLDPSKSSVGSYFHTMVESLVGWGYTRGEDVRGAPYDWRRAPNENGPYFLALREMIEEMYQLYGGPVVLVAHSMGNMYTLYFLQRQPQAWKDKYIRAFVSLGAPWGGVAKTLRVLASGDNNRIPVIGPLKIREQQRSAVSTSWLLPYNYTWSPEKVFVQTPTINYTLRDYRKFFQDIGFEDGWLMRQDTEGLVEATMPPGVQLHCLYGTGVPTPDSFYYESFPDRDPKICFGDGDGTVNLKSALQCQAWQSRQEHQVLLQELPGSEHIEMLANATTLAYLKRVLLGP
Sequence of UniProt Q2TAL8 (Q2TAL8 whole entry, looked up): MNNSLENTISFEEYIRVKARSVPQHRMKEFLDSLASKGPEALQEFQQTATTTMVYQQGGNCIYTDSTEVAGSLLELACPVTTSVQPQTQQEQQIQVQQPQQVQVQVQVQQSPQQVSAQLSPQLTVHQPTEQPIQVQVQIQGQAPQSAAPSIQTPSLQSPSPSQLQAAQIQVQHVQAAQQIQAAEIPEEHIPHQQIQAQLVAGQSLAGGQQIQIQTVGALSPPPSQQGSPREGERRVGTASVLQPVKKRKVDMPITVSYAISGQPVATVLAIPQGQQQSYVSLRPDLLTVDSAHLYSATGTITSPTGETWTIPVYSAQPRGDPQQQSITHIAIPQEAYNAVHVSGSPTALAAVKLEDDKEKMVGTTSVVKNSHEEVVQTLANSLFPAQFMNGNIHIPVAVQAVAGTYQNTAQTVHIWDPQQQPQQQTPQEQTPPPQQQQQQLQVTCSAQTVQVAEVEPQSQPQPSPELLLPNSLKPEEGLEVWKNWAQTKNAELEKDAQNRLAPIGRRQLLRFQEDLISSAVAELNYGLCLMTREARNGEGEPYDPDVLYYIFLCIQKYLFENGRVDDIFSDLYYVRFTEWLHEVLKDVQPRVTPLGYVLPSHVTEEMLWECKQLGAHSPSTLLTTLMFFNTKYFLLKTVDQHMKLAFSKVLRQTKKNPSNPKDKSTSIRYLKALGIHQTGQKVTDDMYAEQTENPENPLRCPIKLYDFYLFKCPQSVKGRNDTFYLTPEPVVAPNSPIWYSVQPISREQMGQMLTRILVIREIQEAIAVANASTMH
Sequence of UniProt P51665 (P51665 whole entry, looked up): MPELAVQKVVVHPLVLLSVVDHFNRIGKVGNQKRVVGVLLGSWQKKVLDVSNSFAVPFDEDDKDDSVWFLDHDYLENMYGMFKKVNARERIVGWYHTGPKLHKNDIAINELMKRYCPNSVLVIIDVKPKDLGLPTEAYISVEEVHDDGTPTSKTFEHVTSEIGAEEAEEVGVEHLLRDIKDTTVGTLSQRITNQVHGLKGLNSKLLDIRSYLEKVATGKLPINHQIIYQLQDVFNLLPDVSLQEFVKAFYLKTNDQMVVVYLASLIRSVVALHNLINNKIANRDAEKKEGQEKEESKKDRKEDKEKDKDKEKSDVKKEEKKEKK

Target | log2 fold change
PCLAF (UniProt Q15004) | 0.034
PTGFRN (UniProt Q9P2B2) | 0.06
PSMD7 (UniProt P51665) | -0.006
POTEI (UniProt P0CG38) | 0.046
POMP (UniProt Q9Y244) | -0.002
PRKACB isoform 2 (UniProt P22694) | -0.032
PPP2R5A (UniProt Q15172) | -0.024
PHKA2 (UniProt P46019) | -0.095
PCTP (UniProt Q9UKL6) | -0.018
PEX11B (UniProt O96011) | 0.04
PRKAR1B (UniProt P31321) | 0.004
PTPMT1 (UniProt Q8WUK0) | -0.05
POLD1 (UniProt P28340) | 0.021
PSMD9 (UniProt O00233) | -0.005
QRICH1 (UniProt Q2TAL8) | -0.024
PNPLA8 (UniProt Q9NP80) | -0.049
POLA1 (UniProt P09884) | -0.06
PSMD1 (UniProt Q99460) | -0.022

Target | log2 fold change
PHKA1 (UniProt P46020) | -0.001
PPP2R5C isoform 5 (UniProt Q13362) | 0.041
PTRHD1 (UniProt Q6GMV3) | 0.004
PSMC5 (UniProt P62195) | -0.031
PDLIM7 (UniProt Q9NR12) | 0.005
PTTG1 (UniProt O95997) | -0.017
PEX16 isoform 2 (UniProt Q9Y5Y5) | -0.059
PCYT1B (UniProt Q9Y5K3) | -0.029
PSMD13 (UniProt Q9UNM6) | -0.039
PIP4P1 isoform 2 (UniProt Q86T03) | 0.003
PIP4K2A (UniProt P48426) | -0.03
PRIM1 (UniProt P49642) | -0.035
PRKAR2A (UniProt P13861) | 0.013
PLSCR1 (UniProt O15162) | 0.002
PHKG2 (UniProt P15735) | -0.008
POLR3D (UniProt P05423) | 0.766
PDE4DIP isoform 4 (UniProt Q5VU43) | 0.001
PLA2G15 (UniProt Q8NCC3) | -0.012

Compound: CC(=O)c1cnc2ccc(-c3cc(Cl)c(O)c(Cl)c3)nc2c1N[C@H]1CC[C@H](CN(C)C)CC1
Test: as above
How it was run: as §1

Target | log2 fold change
PCLAF (UniProt Q15004) | -0.061
PTGFRN (UniProt Q9P2B2) | -0.111
PSMD7 (UniProt P51665) | 0.028
POTEI (UniProt P0CG38) | 0.052
POMP (UniProt Q9Y244) | -0.002
PRKACB isoform 2 (UniProt P22694) | -0.067
PPP2R5A (UniProt Q15172) | 0.004
PHKA2 (UniProt P46019) | 0.049
PCTP (UniProt Q9UKL6) | 0.054
PEX11B (UniProt O96011) | 0.032
PRKAR1B (UniProt P31321) | -0.112
PTPMT1 (UniProt Q8WUK0) | -0.131
POLD1 (UniProt P28340) | -0.081
PSMD9 (UniProt O00233) | -0.003
QRICH1 (UniProt Q2TAL8) | 0.048
PNPLA8 (UniProt Q9NP80) | 0.151
POLA1 (UniProt P09884) | -0.02
PSMD1 (UniProt Q99460) | 0.03

Target | log2 fold change
PHKA1 (UniProt P46020) | 0.306
PPP2R5C isoform 5 (UniProt Q13362) | -0.059
PTRHD1 (UniProt Q6GMV3) | -0.048
PSMC5 (UniProt P62195) | 0.008
PDLIM7 (UniProt Q9NR12) | -0.054
PTTG1 (UniProt O95997) | 0.057
PEX16 isoform 2 (UniProt Q9Y5Y5) | -0.025
PCYT1B (UniProt Q9Y5K3) | -0.072
PSMD13 (UniProt Q9UNM6) | 0.048
PIP4P1 isoform 2 (UniProt Q86T03) | -0.002
PIP4K2A (UniProt P48426) | 0.749 (active)
PRIM1 (UniProt P49642) | 0.007
PRKAR2A (UniProt P13861) | -0.696 (active)
PLSCR1 (UniProt O15162) | -0.025
PHKG2 (UniProt P15735) | 0.39 (active)
POLR3D (UniProt P05423) | 0.022
PDE4DIP isoform 4 (UniProt Q5VU43) | 0.045
PLA2G15 (UniProt Q8NCC3) | -0.018
